An excerpt weighted towards active compounds, which were near 18% of everything screened.
TDP1 cell noCPT = qHTS for Inhibitors of human tyrosyl-DNA phosphodiesterase 1 (TDP1): qHTS in cells in absence of CPT. AID 686978, 2013. actives 15% (n = 420,000). Potency, µM (titrated, usually from 46.2 µM), for the others: at the highest dose activity change, negative = growth inhibition, usual class: inhibitors. DT40 Tdp1-/- hTDP1 cells, no CPT, ATP luminescence, 48 h; also: potency is read from the fitted curve at half-maximal effect; nearly all actives have a fitted effect of over 55% in size
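A cellular qHTS used chicken DT40 cells lacking endogenous Tdp1 but carrying stably transfected human TDP1. Compounds were applied without camptothecin, and cell growth kinetics were judged by ATP-dependent luminescence after ≥48 hr.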
TDP1 block = TDP1 (human) enzyme inhibition | Q9NUW8 | recombinant TDP1, AlphaScreen DNA substrate cleavage | Potency, µM (doses to about 130 µM), for inactives: at the top dose activity change, negative = inhibition, actives largely listed as inhibitors | actives 0.28% (n = 350,000); also: potency is read from the fitted curve at half-maximal effect; nearly all actives have a fitted effect of over 40% in size
Target sequence (Q9NUW8 whole entry, looked up): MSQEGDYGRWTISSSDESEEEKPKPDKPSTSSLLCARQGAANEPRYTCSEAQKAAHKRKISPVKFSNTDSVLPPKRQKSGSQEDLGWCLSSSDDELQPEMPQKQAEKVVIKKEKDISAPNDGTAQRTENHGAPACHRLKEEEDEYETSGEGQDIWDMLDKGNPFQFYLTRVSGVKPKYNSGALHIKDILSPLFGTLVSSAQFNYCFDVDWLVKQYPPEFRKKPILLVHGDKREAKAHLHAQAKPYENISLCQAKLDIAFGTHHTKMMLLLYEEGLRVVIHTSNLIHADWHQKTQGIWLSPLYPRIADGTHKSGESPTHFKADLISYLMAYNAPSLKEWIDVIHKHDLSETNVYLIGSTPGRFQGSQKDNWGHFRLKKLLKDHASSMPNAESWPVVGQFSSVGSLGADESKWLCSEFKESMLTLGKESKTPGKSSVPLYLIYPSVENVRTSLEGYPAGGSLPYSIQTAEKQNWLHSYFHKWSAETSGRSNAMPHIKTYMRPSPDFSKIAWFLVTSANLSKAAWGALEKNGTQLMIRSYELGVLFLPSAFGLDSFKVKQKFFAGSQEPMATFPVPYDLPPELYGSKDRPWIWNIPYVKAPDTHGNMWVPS
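Recombinant human Tdp1 (E. coli-expressed, 1 nM final) preincubated with compounds 15 min at room temperature, then 5'-biotin/3'-phosphotyrosine-FITC DNA substrate (15 nM final) added for 5 min. AlphaScreen beads (10 ug/ml final) added 10 min; cleavage lowers signal.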
TDP1 cell CPT = growth inhibition of DT40 Tdp1-/-;hTDP1 cells with camptothecin (screen for TDP1 inhibitors). chicken DT40 Tdp1-/-;hTDP1 cells + 20 nM CPT, ATP luminescence, 48 h. Potency, µM (top dose mostly 46.2 µM), for inactives: at the top dose activity change, negative = growth inhibition, hits mostly inhibitors. actives 12% (n = 420,000). AID 686979; also: potency is read from the fitted curve at half-maximal effect; nearly all actives have a fitted effect of over 55% in size
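Chicken DT40 Tdp1-/- cells stably complemented with human TDP1 were seeded at 400 cells/well in medium containing 20 nM camptothecin, exposed to pin-transferred compounds, and grown at 37 °C for at least 48 hr. Viability was read as ATP luminescence.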
IL-1B inflam inh = blocks inflammasome-driven IL-1 beta release | THP-1 LPS/ATP IL-1B secretion, AlphaLISA, 16 h; stronger effect = lower value | activity change, % at 57.5 µM | actives 4.7% (n = 360,000); in the data active = activity change below about -50%; inconclusive = mostly about -30% to -49%
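THP-1 cells pretreated 1 hr with compounds (up to 57.5 uM final), then stimulated with LPS (250 ng/mL final) plus ATP (1.25 mM final); secreted IL-1B measured by AlphaLISA after 16 hr, decreased signal indicating inhibition.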
CtBP-E1A blk = CtBP/E1A binding inhibition; AlphaScreen GST-E1A/His-CtBP binding, 1536-well; stronger effect = lower value; activity change, % (test concentration not listed); AID 651724; actives 0.49% (n = 340,000); in the data active = activity change below about -65%; inconclusive = mostly about -30% to -63%
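Protein mix (5X: 125 nM each GST-E1A, His-CtBP) was incubated with pinned compound 2 h at 37 deg C in dark, in 50 mM Tris pH 8.0 buffer with 300 mM NaCl. Glutathione donor and nickel acceptor beads followed; AlphaScreen signal read after 1 h.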
Six1-Eya2 inh = blocks human Six1 binding to Eya2 | AlphaScreen GST-Six1/His-Eya2 binding, biochemical; stronger effect = lower value | activity change, % (no concentration beside the values) | actives 0.56% (n = 360,000) | AID 651725; in the data active = activity change below about -65%; inconclusive = mostly about -30% to -63%
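GST-Six1 + His-Eya2 (5X stock: 250/500 nM); Tris pH 8.0, 300 mM NaCl, 0.05% BSA, 0.02% Tween 20; GSH donor/Ni acceptor beads; 1 h 37 °C dark; AlphaScreen readout.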
An asterisk follows results filed as active; [ ] = remark or other dose. Unless noted, calls follow the shape of the dose curve; as a rule, active = well fitted curve in the direction sought with a large enough effect; inconclusive = small, poorly fitted or top-dose-only effect, or another doubt; inactive = no such curve, though single readings can be large; an effect the other way counts as inactive or inconclusive. % is scaled to controls: 0 for no effect and ±100 for the full control effect.

How did COc1ccc(S(=O)(=O)N2CCCCC2)cc1NC(=O)CCNC(=O)c1ccc(Cl)cc1 do in these assays?
TDP1 cell noCPT: 0.9%; TDP1 block: -0.7%; TDP1 cell CPT: 5.4%; IL-1B inflam inh: -1.6; CtBP-E1A blk: -3.5; Six1-Eya2 inh: 2.1

Results for CN(CCCNC(=O)c1cccn2c(=O)c3ccccc3nc12)Cc1ccccc1 ?
TDP1 cell noCPT: inconclusive; TDP1 block: 3.8%; TDP1 cell CPT: 22.4µM*; IL-1B inflam inh: inconclusive; CtBP-E1A blk: -15.8; Six1-Eya2 inh: -12.6

Results for COc1ccc(O)c(CN2CCN(CCCc3ccccc3)C(CCO)C2)c1 (stereo not drawn) ?
TDP1 cell noCPT: -3.4%; TDP1 cell CPT: -18.8%; IL-1B inflam inh: 24.7; CtBP-E1A blk: -0.6; Six1-Eya2 inh: -10.6

How did O=C(O)c1cc(-c2ccc3c(c2)OCO3)nc2ccccc12 do in these assays?
TDP1 cell noCPT: -24.9%; TDP1 block: -4.0%; TDP1 cell CPT: inconclusive; IL-1B inflam inh: 28.1; CtBP-E1A blk: 0.9; Six1-Eya2 inh: 1.1

How did CC12CCC(c3c(C(=O)Nc4nccs4)nn(-c4ccccc4)c31)C2(C)C (stereo not drawn) do in these assays?
TDP1 cell noCPT: 18.4µM*; TDP1 block: 9.6%; TDP1 cell CPT: 16.4µM*; IL-1B inflam inh: -21.1; CtBP-E1A blk: 0.0; Six1-Eya2 inh: -1.9

What do the screens show for `CS(=O)(=O)c1nc(-c2cccs2)cc(C(F)(F)F)n1`?
TDP1 block: 11.2%

What do the screens show for `Cc1cccc(S(=O)(=O)Nc2nc3ccccc3nc2Nc2ccc3c(c2)OCO3)c1`?
TDP1 cell noCPT: inconclusive; TDP1 block: -1.9%; TDP1 cell CPT: 8.6%; IL-1B inflam inh: 12.1; CtBP-E1A blk: 5.7; Six1-Eya2 inh: -0.3

What do the screens show for `CCOC1=C2[C@@H](CN(S(=O)(=O)c3ccc(C)cc3)[C@H]2c2ccccc2Cl)[C@H]2C(=O)N(Cc3ccccc3)C(=O)[C@H]2C1`?
TDP1 cell noCPT: 14.6µM*; TDP1 cell CPT: 18.4µM*; IL-1B inflam inh: -15.2; CtBP-E1A blk: -6.4; Six1-Eya2 inh: -2.8

What do the screens show for `CCOC(=O)c1cnn(Cc2ccc(C)cc2)c1N`?
TDP1 cell noCPT: -17.0%; TDP1 block: 8.4%; TDP1 cell CPT: inconclusive; IL-1B inflam inh: -5.4; CtBP-E1A blk: -3.7; Six1-Eya2 inh: 1.6

Results for Cc1ccccc1OCc1ccc(-c2nc(C#N)c(NCc3cccnc3)o2)o1 ?
TDP1 cell noCPT: 20.6µM*; TDP1 block: 7.8%; TDP1 cell CPT: 14.6µM*

How did COc1ccc(OC)c(CNC(=O)CSc2c3c(nc4cc(Cl)ccc24)CCCC3)c1 do in these assays?
TDP1 cell noCPT: 23.1µM*; TDP1 block: 6.4%; TDP1 cell CPT: 16.4µM*

Results for COc1cccc(-c2c(-c3cc(OC)cc(OC)c3)n(C)c3ccc(-c4ccc(OC)nc4)cc23)c1 ?
TDP1 cell noCPT: 16.4µM*; TDP1 block: 4.0%; TDP1 cell CPT: 18.4µM*; IL-1B inflam inh: 14.3; CtBP-E1A blk: 2.8; Six1-Eya2 inh: -7.7

How did CC(=C1SC(=S)NC1=O)c1ccccc1 do in these assays?
TDP1 cell noCPT: -2.0%; TDP1 cell CPT: -10.3%; IL-1B inflam inh: 4.0; CtBP-E1A blk: -1.4; Six1-Eya2 inh: 6.3

How did CCC(c1nnnn1-c1c(C)cccc1C)N1CCN(c2cccc(C(F)(F)F)n2)CC1 (stereo not drawn) do in these assays?
TDP1 cell noCPT: 14.6µM*; TDP1 cell CPT: inconclusive; IL-1B inflam inh: 70.6; CtBP-E1A blk: -3.2; Six1-Eya2 inh: 2.2

Results for Cc1ccccc1S(=O)(=O)N1C[C@H]2CON(C)[C@H]2C[C@H]1c1cccc(N2CCOCC2)c1 ?
TDP1 cell noCPT: -16.3%; TDP1 cell CPT: -11.0%; IL-1B inflam inh: -8.8; CtBP-E1A blk: 6.7; Six1-Eya2 inh: 2.6

Assay outcomes as filed in PubChem BioAssay.
